These results are taken from PubChem BioAssay AID1259417 (TB Discovery Research, Infectious Disease Research Institute, 2018).

A short description of the experiment: M. tuberculosis growth inhibition, HTS (AID 1259417).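 Also: bacteria grown with compound for 5 days at 37 °C.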 The settings on record: stronger effect = higher value, concentration not given here.
The mark [1] stands for this setting: M. tuberculosis DsRed fluorescence growth inhibition.
[2] abbreviates: M. tuberculosis growth inhibition.

SMILES strings stand for the structures. Among all 1,100 compounds or so, about 760 (69%) were called active. No rule for the calls is given here. So high a share suggests a set chosen from earlier hits. Some of the results follow.

The term inhibition denotes the change of the read-out against control, counted positive when it falls. As for `CCOC(=O)COc1ccc(S(=O)(=O)Nc2cccc(Cl)c2C)cc1`, the inhibition is, setting by setting: under setting [1], 14.4% (active); under setting [2], 55.5%.
As for `O=C(CSc1nnc(-c2cccnc2)o1)N1CCC(Cc2ccccc2)CC1`, the inhibition is 95.4% (active) under setting [1] and 86.2% under setting [2].
For `Cc1ccc(-c2nnc3sc(Cc4ccccc4)nn23)cc1` the same measures were 100% (active) and 99.4%.
For `CCN(CC)S(=O)(=O)c1ccc(Cl)c(C(=O)Oc2cccc3cccnc23)c1` the same measures were 100% (active) and 99.3%.
Take `Clc1ccc(C2=CC(c3ccc(Cl)cc3)n3nnnc3N2)cc1` (stereo not drawn): the inhibition by setting is: under setting [1], 43.4% (active); under setting [2], 39.3%.
Take `CC(C)(C)C(=O)/C=C/Nc1ccccc1O`: the inhibition reads like this: under setting [1], 99.2% (active); under setting [2], 98.5%.
For `O=C(CC12CC3CC(CC(C3)C1)C2)Nc1ccc(N2CCOCC2)c(Cl)c1` the same measures were 33.8% (active) and -14.8%.
For `CCn1c(COc2cccc3ccccc23)nnc1SCC(=O)OC1CCCCC1`, the inhibition was 42.4% (active) under setting [1] and 80.7% under setting [2].
For `O=C(Oc1c(Cl)cc(Cl)c2cccnc12)c1cc(S(=O)(=O)N2CCCCC2)ccc1Cl` the same measures were 98.6% (active) and 99.4%.
Take `CC1CCCN(c2ccc([N+](=O)[O-])s2)C1` (stereo not drawn): the inhibition was 97.6% (active) under setting [1] and 99.3% under setting [2].
For `CC(C)OC(=O)CSc1nnc(-c2ccc(Cl)cc2Cl)o1` the same measures were 73% (active) and 86.2%.
For `Cc1ccc(C(=O)Nc2sc(C)c(C)c2C(N)=O)cc1I` the same measures were 3.89% (inactive) and -13.1%.
For `O=C(OCC#CCSc1nnc(-c2ccc([N+](=O)[O-])cc2)o1)c1cccs1` the same measures were 65.7% (active) and 72.9%.
In the case of `CCCCOc1ccc(S(=O)(=O)Nc2ccc(I)cc2)cc1`, the inhibition reads like this: under setting [1], -1.45% (inactive); under setting [2], 17.1%.
For `Cc1ccc(-n2cnc3cc(NCc4cccs4)ccc32)cc1` the same measures were 18.8% (active) and 35.4%.
For `c1ccc2sc(NC3=NCN(Cc4ccc5c(c4)OCO5)CN3)nc2c1` the same measures were 17.9% (active) and 69.1%.
On to `O=C(CC12CC3CC(CC(C3)C1)C2)Nc1ccc(I)cc1F`, for which the inhibition is 57.6% (active) under setting [1] and 24.5% under setting [2].
As for `CC1CCN(C(=O)COC(=O)c2cc3ccccc3cc2O)CC1`, the inhibition was 75.2% (active) under setting [1] and 96% under setting [2].
For `NC(=O)c1c(NC(=O)c2c(F)c(F)c(F)c(F)c2F)sc2c1CCC2` the same measures were 98.9% (active) and 95.4%.
In the case of `O=C(CCc1ccccc1)NC(=S)Nc1ccc(N2CCCCC2)cc1`, the inhibition under setting [1] was 82.8% (active) and the inhibition under setting [2] came out at 59.4%.
For the compound `Cc1sc2ncn(C(C)C(=O)OC3CCCCC3)c(=O)c2c1C` (stereo not drawn), the inhibition is 6.18% (inactive) under setting [1] and 8.72% under setting [2].
As to `COc1cc(CNC(C)c2ccccc2)cc(Cl)c1OCC(=O)Nc1ccccc1` (stereo not drawn), the inhibition by setting is: under setting [1], 29.9% (active); under setting [2], 19%.
For `O=C(Nc1ccc(C(F)(F)F)cc1)Nc1cccc(Cl)c1` the same measures were 99.7% (active) and 100%.
For `CCOC(=O)c1cccc(NC(=O)C(Cl)Cl)c1` the same measures were 47.5% (active) and 52.3%.
For `CCn1c(C=Cc2ccc([N+](=O)[O-])o2)nc2ccc(I)cc2c1=O` the same measures were 36.1% (active) and 34.3%.
With `CCOC(=O)c1c(NC(=O)c2c(F)c(F)c(F)c(F)c2F)sc(C(N)=O)c1C`, the inhibition reads like this: under setting [1], 98.6% (active); under setting [2], 99.4%.
With `Cc1cccc(-n2nc([N+](=O)[O-])c(=NCCC3=CCCCC3)n2O)c1`, the inhibition was 101% (active) under setting [1] and 54.8% under setting [2].
For `O=C(CC12CC3CC(CC(C3)C1)C2)Nc1ccc(Br)cc1` the same measures were 50.7% (active) and 17.6%.
For `O=C(C=Cc1cccc(C(F)(F)F)c1)Nc1cccc(Br)c1` the same measures were 9.1% (inactive) and 9.88%.
As to `CCn1cc(C(=O)O)c(=O)c2cc(F)c(N3CCN(C)CC3)cc21`, the inhibition is, setting by setting: under setting [1], 94.8% (active); under setting [2], 94.2%.
Take `CC(=O)N(C)c1ccc(OCC(O)Cn2c3ccc(Cl)cc3c3cc(Cl)ccc32)cc1` (stereo not drawn): the inhibition reads like this: under setting [1], 0.0147% (inactive); under setting [2], -14.7%.
For `COC(=O)CN1C(c2ccc(OC)cc2)=Nc2ccc(Cl)cc2C1c1ccccc1` (stereo not drawn) the same measures were 52.5% (active) and 79.3%.
As for `O=C(Oc1ccc(Cl)cc1)c1ccc(S(=O)(=O)c2ccc(Cl)cc2)cc1`, the inhibition under setting [1] was 55.3% (active) and the inhibition under setting [2] was determined as 74.8%.
For `O=C(CC(O)(C(F)(F)F)C(F)(F)F)Nc1ccc(Cl)c(Cl)c1` the same measures were 100% (active) and 101%.
For `Cc1cccnc1Nc1nc(-c2ccccn2)cs1` the same measures were 100% (active) and 100%.
For the compound `CCCCOc1ccc(C(=O)Nc2nnc(-c3ccco3)o2)cc1`, the inhibition under setting [1] is 44.2% (active) and the inhibition under setting [2] is 26%.
For `O=C(NC1CCCCC1)N1CCN(Cc2ccc3c(c2)OCO3)CC1` the same measures were 99.4% (active) and 100%.
For `Clc1ccc(OCCCCCn2ccnc2)c(Cl)c1`, the inhibition reads like this: under setting [1], 100% (active); under setting [2], 99.3%.
For `CC1=Nc2c(ccc3cccnc23)C1(C)C` the same measures were 8.5% (active) and 35.9%.
On to `Cc1ccc(C(=O)Nc2nc(-c3ccccc3)c(-c3ccccc3)o2)cc1`, for which the inhibition under setting [1] is 80.4% (active) and the inhibition under setting [2] is 65.6%.
Turning to `N#Cc1nc(-c2cccs2)oc1NCCc1ccccc1`, the inhibition is, setting by setting: under setting [1], 100% (active); under setting [2], 100%.
As to `O=C1c2cccc3cccc(c23)C(=O)N1CCN1CCN(CC(O)COCc2ccc(Cl)cc2)CC1` (stereo not drawn), the inhibition was -12% (inactive) under setting [1] and -24.9% under setting [2].
For `COc1ccccc1-c1coc2cc(OCC(=O)OC3CCCCC3)ccc2c1=O` the same measures were 40.7% (active) and 66.9%.
`CCOC(=O)Cc1c(C)nc2c(-c3cccc(Br)c3)c[nH]n2c1=O`: the inhibition by setting is: under setting [1], 98.3% (active); under setting [2], 97.9%.
